The source of these data is PubChem BioAssay (NCI).

Some test systems named below: SK-MEL-2 melanoma; EKVX NSCLC; SN12C renal; UO-31 renal; ACHN renal; CAKI-1 renal; A498 renal; CCRF-CEM leukemia; MOLT-4 leukemia; SR leukemia; RPMI-8226 leukemia; OVCAR-8 ovarian; OVCAR-4 ovarian; SK-OV-3 ovarian; IGROV1 ovarian; OVCAR-3 ovarian; HS 578T breast; NCI/ADR-RES ovarian; OVCAR-5 ovarian; TK-10 renal.
Experiment in all cases: NCI-60 one-dose screen, 48 h (100 = growth as untreated, 0 = no growth, -100 = all killed)
Holding throughout (conditions): 10 µM unless noted

Compounds without any hit were thinned out: in the full panel of roughly 83,000, 20% have a hit.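 Single-concentration screen, 48 h exposure, 96-well plates. Endpoint: percent growth. Below 10 = active.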 A number with no mark means an inactive call. Calls of active or inactive are those of the source.

Turning to `CC(C)[C@@]12C[C@@H](OC(=O)[C@H]3CO3)[C@@](C)(O1)[C@@H]1CC[C@@H](C)[C@H]1[C@@H]2OC(=O)/C=C/c1ccccc1`, the growth in the experiment with SK-MEL-2 melanoma was 82.4%; in the experiment with EKVX NSCLC, 71.9%; with SN12C renal it was 52.5%; in the experiment on UO-31 renal it was -8.95% (active); in the experiment on ACHN renal, 23.5%; in the experiment with CAKI-1 renal, 46.6%. For the same molecule, the growth in the experiment with A498 renal is -61.1% (active); in the experiment with CCRF-CEM leukemia it was 81.9%; with MOLT-4 leukemia, 72.8%; in the experiment with SR leukemia, 69.4%; in the experiment on RPMI-8226 leukemia it was 72.7%; in the experiment on OVCAR-8 ovarian it was 11.1%. Further, the growth is 92% with OVCAR-4 ovarian; 76.5% in the experiment on SK-OV-3 ovarian; 85.7% in the experiment on IGROV1 ovarian; 87% in the experiment on OVCAR-3 ovarian; -23.9% (active) in the experiment with HS 578T breast; 31.1% with NCI/ADR-RES ovarian.

Take `Cc1csc(N/N=C/c2ccncc2)n1`: the growth in the experiment on SK-MEL-2 melanoma is 97.7%; in the experiment with EKVX NSCLC it was 90.1%; in the experiment on SN12C renal, 97.8%; in the experiment with UO-31 renal, 95%; with ACHN renal it was 103%; in the experiment with CAKI-1 renal, 99.5%. Further, the growth in the experiment with A498 renal is 85.2%; in the experiment on SR leukemia, 96.6%; with RPMI-8226 leukemia it was 131%; in the experiment with OVCAR-8 ovarian, 97.7%; in the experiment with OVCAR-5 ovarian it was 112%; in the experiment with OVCAR-4 ovarian it was 116%. Besides, the growth is 101% in the experiment on SK-OV-3 ovarian; 105% with IGROV1 ovarian; 112% in the experiment on OVCAR-3 ovarian; 104% in the experiment with HS 578T breast; 107% in the experiment on NCI/ADR-RES ovarian.

`N/N=C(\C(=N\N)c1ccccc1)c1ccccc1`: the growth in the experiment with SK-MEL-2 melanoma is 98.7%; in the experiment on EKVX NSCLC, 94%; in the experiment with SN12C renal, 88.9%; with UO-31 renal, 73.6%; in the experiment on TK-10 renal, 98.8%; in the experiment on ACHN renal it was 104%. The growth with CAKI-1 renal is 99.9%; in the experiment with SR leukemia it was 77.2%; in the experiment with OVCAR-8 ovarian, 104%; with OVCAR-5 ovarian, 102%; in the experiment on OVCAR-4 ovarian, 77.3%; with SK-OV-3 ovarian, 99.4%. Moreover, the growth in the experiment on IGROV1 ovarian is 96.8%; in the experiment on OVCAR-3 ovarian, 112%; in the experiment with HS 578T breast, 108%; in the experiment with NCI/ADR-RES ovarian, 102%.

On to `Cc1ccsc1C(=O)CC(=O)C(F)(F)C(F)(F)C(F)(F)F`, for which the growth with SK-MEL-2 melanoma was 115%; in the experiment with EKVX NSCLC, 93%; in the experiment on SN12C renal, 96.7%; in the experiment with UO-31 renal, 86.5%; with ACHN renal, 102%; in the experiment on CAKI-1 renal, 92%. The growth is 116% in the experiment on A498 renal; 95.7% in the experiment with CCRF-CEM leukemia; 110% in the experiment with MOLT-4 leukemia; 108% in the experiment on SR leukemia; 101% in the experiment on RPMI-8226 leukemia; 102% with OVCAR-8 ovarian. The growth in the experiment with OVCAR-5 ovarian was 97.4%; with OVCAR-4 ovarian, 98.6%; with SK-OV-3 ovarian it was 103%; in the experiment on IGROV1 ovarian it was 114%; in the experiment with HS 578T breast, 110%; in the experiment with NCI/ADR-RES ovarian, 107%.

Consider `CSc1nc(N)c2[nH]c(-c3cc4ccccc4[nH]c3=O)nc2n1`, for which the growth with SK-MEL-2 melanoma was 74.2%; in the experiment with EKVX NSCLC, 103%; in the experiment on SN12C renal, 85.1%; in the experiment with UO-31 renal, 57.3%; in the experiment with ACHN renal, 61.1%; with CAKI-1 renal, 68.9%. In addition, the growth is 92.4% in the experiment with A498 renal; 91.6% in the experiment with CCRF-CEM leukemia; 79.8% in the experiment with MOLT-4 leukemia; 85.1% in the experiment with RPMI-8226 leukemia; 90.2% with OVCAR-8 ovarian; 119% with OVCAR-5 ovarian. In addition, the growth was 83.7% in the experiment on OVCAR-4 ovarian; 66.1% in the experiment on SK-OV-3 ovarian; 61.5% with IGROV1 ovarian; 119% in the experiment on OVCAR-3 ovarian; 94.6% in the experiment with HS 578T breast; 94.8% in the experiment with NCI/ADR-RES ovarian.

With `COc1ccc(-c2nc(SCCC(C)C)nc(Nc3ccc(C(=O)O)cc3)c2C#N)cc1`, the growth in the experiment with SK-MEL-2 melanoma is 70%; in the experiment with EKVX NSCLC it was 87.7%; in the experiment with SN12C renal, 90.6%; with UO-31 renal, 67%; with ACHN renal it was 83.9%; with CAKI-1 renal it was 92.1%. Further, the growth in the experiment with A498 renal is 62.5%; in the experiment on CCRF-CEM leukemia it was 73.5%; in the experiment with MOLT-4 leukemia, 78.7%; in the experiment with SR leukemia it was 77.3%; in the experiment with RPMI-8226 leukemia, 62.9%; with OVCAR-8 ovarian, 93.9%. Moreover, the growth with OVCAR-5 ovarian is 105%; with OVCAR-4 ovarian, 89.2%; with SK-OV-3 ovarian, 109%; in the experiment with IGROV1 ovarian it was 110%; in the experiment with OVCAR-3 ovarian it was 97.5%; in the experiment with HS 578T breast it was 94.2%. In addition, the growth in the experiment on NCI/ADR-RES ovarian is 102%.

As to `CCn1c(Cc2ccccc2Nc2c(Cl)cccc2Cl)nnc1SCC(=O)Nc1ccccc1C(F)(F)F`, the growth is 79.9% in the experiment with SK-MEL-2 melanoma; 82.8% in the experiment on EKVX NSCLC; 77.1% with SN12C renal; 74.8% in the experiment with UO-31 renal; 106% in the experiment on ACHN renal; 87.1% with CAKI-1 renal. Moreover, the growth in the experiment on A498 renal was 64.5%; with CCRF-CEM leukemia it was 108%; in the experiment on MOLT-4 leukemia it was 70.2%; in the experiment on SR leukemia, 79.8%; in the experiment on RPMI-8226 leukemia it was 76.4%; with OVCAR-8 ovarian, 92.8%. The growth in the experiment with OVCAR-5 ovarian is 110%; in the experiment on OVCAR-4 ovarian, 79%; with SK-OV-3 ovarian it was 96.1%; in the experiment with IGROV1 ovarian it was 79.4%; in the experiment with OVCAR-3 ovarian it was 99.9%; with HS 578T breast, 94.9%. The growth in the experiment on NCI/ADR-RES ovarian is 87.4%.

With `COc1ccc(-c2nc3ccccc3n3cccc23)cc1`, the growth with SK-MEL-2 melanoma was 111%; with EKVX NSCLC, 97.2%; with SN12C renal it was 95.1%; with UO-31 renal it was 45.7%; in the experiment on ACHN renal, 105%; with CAKI-1 renal it was 85.5%. The growth is 99.4% with A498 renal; 89.9% in the experiment on CCRF-CEM leukemia; 101% with MOLT-4 leukemia; 75.6% in the experiment on RPMI-8226 leukemia; 103% in the experiment with OVCAR-8 ovarian; 113% in the experiment with OVCAR-5 ovarian. Further, the growth was 99.8% in the experiment on OVCAR-4 ovarian; 122% in the experiment with SK-OV-3 ovarian; 47.1% in the experiment on IGROV1 ovarian; 101% with OVCAR-3 ovarian; 111% in the experiment on HS 578T breast.

On to `COc1ccc2nc3ccccc3c(NCc3ccc(C)cc3)c2c1`, for which the growth with SK-MEL-2 melanoma is 70%; in the experiment with EKVX NSCLC it was 35.2%; in the experiment on SN12C renal it was 23.6%; with UO-31 renal, 13.4%; in the experiment with ACHN renal, 16.3%; with CAKI-1 renal, 26.2%. The growth in the experiment with A498 renal is -1.58% (active); in the experiment with CCRF-CEM leukemia, 7.09% (active); with SR leukemia, -12.7% (active); in the experiment with RPMI-8226 leukemia it was -46.2% (active); in the experiment on OVCAR-8 ovarian, 28.7%; in the experiment on OVCAR-5 ovarian, 34%. The growth in the experiment with OVCAR-4 ovarian was 18.5%; with SK-OV-3 ovarian it was 52.7%; with IGROV1 ovarian, 17.2%; in the experiment on OVCAR-3 ovarian it was 46.9%; in the experiment with HS 578T breast it was 42.7%; in the experiment with NCI/ADR-RES ovarian it was 23.8%.
